Measurements taken from ChEMBL document CHEMBL1857833, “Screening and optimization of specific chemical series against human African Trypanosomiasis (HAT)”.
Several values for one entry are separate records, joined by “and”; a condition that tells them apart may be missing. Identical values can stand only once. The whole screen tested about 4,400 compounds, of which about 390 (8.9%) showed an effect of 50% or more. This excerpt belongs to a sample that is enriched for strong results.

tested on: Trypanosoma brucei; test: DNDI: Inhibition of Human African Trypanosomiasis, SBRI 427, in vitro at 2 ug.mL-1; format: functional

SMILES | % inhibition
CCOC(=O)C1CCCN(Cc2coc(-c3cc(OC)c(OC)c(OC)c3)n2)C1 (stereo not given) | -16%
O/N=C(\NCc1ccccc1)c1cccnc1Oc1ccc2c(c1)CCCC2 | -4%
Cc1cccc(-c2nc(CNCCCn3ccnc3)co2)c1 | -8%
O/N=C(\NCc1c(F)cccc1F)c1ccnc(Oc2ccc(F)c(Cl)c2)c1 | 30%
Cc1ccc(-c2nc(CNC3CCN(Cc4ccccc4)C3)co2)cc1 (stereo not given) | 17%
COCCN(Cc1coc(-c2ccc(OC)cc2)n1)C(C)C | -10%
N/C(=N\O)c1cccnc1OCC1CCCCC1 | 13%
Cc1ccc(/C(=N/O)NCc2ccc(C)o2)c(Oc2ccc3oc4ccccc4c3c2)n1 | 9%
CN(Cc1coc(-c2cccc(F)c2)n1)Cc1cccc2ccccc12 | -3%
COC(=O)C1CCN(/C(=N\O)c2cccnc2OCc2ccccc2)CC1 | 61%
COC(=O)C1CCN(/C(=N\O)c2cccnc2Oc2cccc3ccccc23)CC1 | 9%
Cc1ccc(-c2nc(CNC(c3ccccc3)c3ccccc3)co2)cc1 | -9%
Cc1cc(Oc2nc(C)ccc2/C(N)=N/O)cc(C(C)C)c1 | 55%
Cc1ccc(/C(=N/O)N2CCCCC2)c(Oc2cccc(F)c2)n1 | 16%
Cc1cc(C)cc(Oc2ccc(/C(=N/O)N3C(C)CCC3C)cn2)c1 (stereo not given) | 6%
c1ccc(-c2nc(CN3CCC4CCCCC4C3)co2)cc1 (stereo not given) | 37%
Cc1cc(C)cc(CN/C(=N\O)c2ccc(Oc3cc(C)cc(C)c3)nc2)c1 | -3%
c1ccc2c(-c3nc(CN4CCC(N5CCCC5)CC4)co3)cccc2c1 | 35%
COc1ccc(-c2nc(CN3CCN(c4cccc(C(F)(F)F)c4)CC3)co2)cc1 | -13%
COc1cccc(Oc2ccc(/C(=N/O)NCc3cccs3)cn2)c1 | 2%
Cc1ccccc1-c1nc(CN(CCC#N)Cc2ccccc2)co1 | -5%
COc1ccc(Oc2nc(C)ccc2/C(=N/O)NCC2CC2)cc1 | 24%
O/N=C(/c1ccnc(Oc2cccc3cnccc23)c1)N1CCN(c2ccccc2)CC1 | 7%
CC1CC(C)CN(/C(=N\O)c2ccnc(Oc3ccc(Cl)cc3)c2)C1 (stereo not given) | 67%
COc1cccc(CN/C(=N\O)c2cccnc2OC2CCC2)c1 | -1%
CC(C)(C)COc1ncccc1/C(=N/O)NCC1CCCCC1 | -1%
O/N=C(/c1cccnc1Oc1ccc(F)cc1Cl)N1CCCC1 | 13%

SMILES | % inhibition
Cc1ccc(/C(=N/O)NCC2CC2)c(Oc2ccc3ccccc3c2)n1 | 17%
COCCN(CCOC)Cc1coc(-c2ccc(O)cc2)n1 | 38%
Brc1ccccc1-c1nc(CNC2CCCCCCCCCCC2)co1 | 59%
Cc1cccc(Oc2ncccc2/C(=N/O)NCc2cccs2)c1C | 3%
CCC(C)(C)N/C(=N\O)c1cccnc1Oc1ccc2ccccc2c1 | 99%
O/N=C(\NCc1c(F)cccc1F)c1cccnc1Oc1ccc(F)cc1 | 94%
CC(C)COc1ncccc1/C(=N/O)NCc1c(F)cccc1F | -9%
FC(F)(F)c1ccc(-c2nc(CNc3cc[nH]n3)co2)cc1 | 40%
c1ccc2c(-c3nc(CN4CCC5(CC4)OCCO5)co3)cccc2c1 | 1%
CCOc1ccccc1-c1nc(Cn2ccnc2CC)co1 | -1%
Clc1cccc(N2CCN(Cc3coc(-c4ccco4)n3)CC2)c1 | 10%
CCC(CC)N/C(=N\O)c1cccnc1Oc1ccc(C)c2c1CCC2 | 99%
Cc1ccc([C@@H](C)NCc2coc(-c3cccc4ccccc34)n2)cc1 | 79%
CCOC(=O)C1CCCCN1Cc1coc(-c2ccccc2OCC)n1 (stereo not given) | 3%
Cc1ccc(Oc2nc(C)ccc2/C(=N/O)NC2CCCC2)cc1 | 97%
CC1CC(N/C(=N\O)c2ccnc(Oc3cc(Cl)ccc3Cl)c2)CC(C)(C)C1 (stereo not given) | 9%
CC1CCC(N/C(=N\O)c2ccnc(Oc3cccc4cnccc34)c2)CC1 (stereo not given) | 10%
COc1ccc(CCN(C)Cc2coc(-c3ccc(C(F)(F)F)cc3)n2)cc1OC | 7%
CC(C)COc1ncccc1/C(=N/O)NC1CCC1 | 97%
COc1ccc(NCc2coc(-c3ccc(F)cc3)n2)cc1 | -3%
COc1ccc(CNCc2coc(-c3ccccc3C)n2)c(OC)c1 | 5%
COCCN(/C(=N\O)c1ccc(C)nc1Oc1cccc(C)c1)C(C)C | 23%
COC[C@H]1CCCN1Cc1coc(-c2ccc(C)cc2)n1 | -9%
COc1ccc(CCN(C)Cc2coc(-c3ccc(O)cc3)n2)cc1OC | -29%
O/N=C(\NCc1c(F)cccc1F)c1ccnc(Oc2cccc3c2CCCC3)c1 | 37%
Cc1cccc(Oc2nc(C)ccc2/C(=N/O)N2CCN(c3ccc(F)cc3)CC2)c1 | 12%
COc1cc(CNCc2coc(-c3ccc(O)cc3)n2)cc(OC)c1 | 8%

SMILES | % inhibition
CC(C)(C)CN/C(=N\O)c1ccc(Oc2cc(Cl)ccc2Cl)nc1 | 99%
Clc1ccc(-c2nc(CNC3C[C@H]4CC[C@@H]3C4)co2)c(Cl)c1 (stereo not given in full) | 52%
O/N=C(\NCC1CCCO1)c1ccc(Oc2ccc3oc4ccccc4c3c2)nc1 (stereo not given) | -8%
Cc1cc(Oc2ccc(/C(=N/O)NC3CCC(C)CC3)cn2)cc(C(C)C)c1 (stereo not given) | 19%
CC(C)COc1ncccc1/C(=N/O)NC1CCc2ccccc21 (stereo not given) | -11%
O/N=C(\NC1CCCCC1)c1ccc(Oc2c(F)c(F)cc(F)c2F)nc1 | 100%
CCC1CCCCN1Cc1coc(-c2ccccc2Cl)n1 (stereo not given) | -10%
CN(/C(=N\O)c1ccc(Oc2cccc3ccccc23)nc1)C1CCCCC1 | 25%
O/N=C(/c1cccnc1Oc1ccc(Cl)cc1)N1CCC2CCCCC2C1 (stereo not given) | -20%
COc1cc(C)ccc1Oc1nc(C)ccc1/C(=N/O)NCc1ccccn1 | -7%
CC(C)C(C)NCc1coc(-c2cccc(F)c2)n1 (stereo not given) | 8% and 16%
Cc1ccc(-c2nc(CNC(C)C(C)C)co2)cc1 (stereo not given) | 41% and 29%
NCCc1cn(Cc2coc(-c3ccc(Cl)cc3Cl)n2)cn1 | 75%
Cc1ccc(/C(=N/O)NC2CCc3ccccc32)c(Oc2cccc(F)c2)n1 (stereo not given) | 23%
CCOc1ccc(-c2nc(CN(C)CCc3ccc(OC)c(OC)c3)co2)cc1 | -3%
CCOc1cccc(Oc2ncccc2/C(N)=N/O)c1 | 10%
O/N=C(/c1cccnc1OCc1ccccc1F)n1ccnc1 | -10%
CC(C)(C)c1ccc(CNCc2coc(-c3ccc(O)cc3)n2)cc1 | 36%
CCOc1ccc(-c2nc(Cn3ccnc3C(C)C)co2)cc1 | 10%
CN(CCc1ccccc1)Cc1coc(-c2ccccc2Cl)n1 | 17%
CCOc1cccc(-c2nc(Cn3cnc(-c4ccccc4)c3)co2)c1 | 11%
O/N=C(\NCc1c(F)cccc1F)c1ccc(Oc2cccc3c2CCCC3)nc1 | 15%
COc1cc(-c2nc(CN3CCCCC3C)co2)cc(OC)c1OC (stereo not given) | -4%
COc1ccc(-c2nc(CN3CCN(C(=O)C4CCCO4)CC3)co2)cc1 (stereo not given) | 9%
CCc1ccc(Oc2ccc(/C(=N/O)NC3CC3)cn2)cc1 | 8%
COCCN(/C(=N\O)c1ccc(C)nc1Oc1ccc(SC)c(C)c1)C(C)C | 9%
CCN(Cc1coc(-c2cccc3ccccc23)n1)c1ccc2c(c1)OCO2 | 29%

SMILES | % inhibition
O/N=C(\NCc1cc(F)ccc1F)c1ccc(Oc2ccc(Cl)cc2)nc1 | -8%
CCc1ccc(Oc2ncccc2/C(=N/O)NCc2ccccc2)cc1 | 99%
Cc1cc(Oc2ccc(/C(=N/O)NC3CCc4ccccc43)cn2)cc(C(C)C)c1 (stereo not given) | 35%
COc1cccc(CN/C(=N\O)c2cccnc2Oc2c(F)cccc2F)c1 | 17%
CCCCN(CCCC)CCCNCc1coc(-c2ccco2)n1 | 20%
O/N=C(\NC1CCCC1)c1cccnc1OCc1ccccc1 | 53%
COc1cccc(CN/C(=N\O)c2cccnc2OCC2CCCCC2)c1 | 71%
CCCCNCc1coc(-c2ccc(C(C)(C)C)cc2)n1 | 99%
Cc1ccc(/C(=N/O)NCc2cccnc2)c(Oc2c(F)c(F)cc(F)c2F)n1 | 35%
Fc1ccc(-c2nc(CN3CCC(N4CCCCC4)CC3)co2)cc1 | 4%
O/N=C(\NCc1ccncc1)c1cccnc1Oc1ccc2oc3ccccc3c2c1 | 10%
O/N=C(/c1cccnc1Oc1cccc(C(F)(F)F)c1)N1CCN(C2CCCC2)CC1 | 85%
CCOc1ccccc1-c1nc(CNCc2ccc(C(F)(F)F)cc2)co1 | 6%
Cc1ccc(CN/C(=N\O)c2cccnc2Oc2cc(Cl)ccc2Cl)o1 | 100%
O/N=C(\NCC1CCCO1)c1cccnc1Oc1ccc(-n2cncn2)cc1 (stereo not given) | 24%
Cc1ccc(/C(=N/O)NC2CC(C)CC(C)(C)C2)c(Oc2ccc(F)c(F)c2)n1 (stereo not given) | 11%
O/N=C(\NCc1ccccc1)c1ccc(Oc2ccc(Cl)cc2)nc1 | 57%
CSc1ccc(Oc2cc(/C(=N/O)NC3CCC(C)CC3)ccn2)cc1 (stereo not given) | 9%
COc1ccc(CN/C(=N\O)c2ccnc(Oc3ccc(C)c4c3CCC4)c2)cc1 | 21%
COc1ccc(Oc2ncccc2/C(=N/O)NCc2ccccc2)cc1 | 86%
O/N=C(/c1ccc(Oc2cccc3cccnc23)nc1)N1CCN(c2ccccc2)CC1 | -27%
COCC(C)NCc1coc(-c2ccc(Cl)cc2Cl)n1 (stereo not given) | 2%
COc1ccc(N2CCN(Cc3coc(-c4ccccc4Cl)n3)CC2)cc1 | -8%
COC(=O)C1CCN(/C(=N\O)c2cccnc2OCC2CCCCC2)CC1 | 6%
